Compound activity as filed in PubChem BioAssay.
FECH inh – human FECH heme synthesis enzyme inhibition | AID 1671448 | purified FECH, Ni-mesoporphyrin absorbance 550 nm | calls only at 10 µM (by protocol) | P22830 | actives 3.3% (n = 20,000);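 active means enzyme reaction rate more than 3 SD below the solvent-only control wells on the same plate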;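 further: lower slope than DMSO wells means FECH inhibition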
Target sequence (P22830 whole entry, looked up): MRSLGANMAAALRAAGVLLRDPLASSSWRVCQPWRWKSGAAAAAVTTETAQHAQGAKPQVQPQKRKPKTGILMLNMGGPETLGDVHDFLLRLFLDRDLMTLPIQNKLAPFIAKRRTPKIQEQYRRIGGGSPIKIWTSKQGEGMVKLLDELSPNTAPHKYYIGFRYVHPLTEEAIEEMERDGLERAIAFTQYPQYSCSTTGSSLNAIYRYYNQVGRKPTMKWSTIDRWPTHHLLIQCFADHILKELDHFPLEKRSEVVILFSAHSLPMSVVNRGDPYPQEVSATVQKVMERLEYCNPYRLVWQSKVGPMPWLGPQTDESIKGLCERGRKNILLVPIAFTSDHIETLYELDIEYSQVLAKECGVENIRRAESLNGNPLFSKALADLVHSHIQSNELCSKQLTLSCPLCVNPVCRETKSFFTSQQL
Numbers without * were called inactive; i = inactive; + = active, no number. This excerpt belongs to a sample that is enriched for hits.

SMILES	FECH inh
O=C(O)C1CC(=O)N(Cc2csc(Cc3ccccc3)n2)C1 (stereo not given)	i
COc1ccc(CNc2nc3nc(CN4CCc5ccccc5C4)cc(=O)n3[nH]2)cc1	+
O=C(CN1CCCN(Cc2ccccc2Cl)S1(=O)=O)Nc1cc(F)ccc1F	i
CN1CC(=O)N(CC(=O)Nc2cccc(-c3ccno3)c2)c2ccccc2C1=O	i
CC(NC(=O)c1ccc(Cn2ccnc2)o1)c1nc2c(s1)CCCC2 (stereo not given)	i
C=CCn1cc(CNC(C)C2=CCCCC2)c(C)n1 (stereo not given)	i
CCc1ccccc1NCc1cc(=O)n2[nH]c(-c3ccccc3C)nc2n1	i
CCOC(=O)CCc1c(C)nc2nc(CNc3ccccc3OC)[nH]n2c1=O	i
CCc1c(C)nc2ncnn2c1Sc1ccc(NC(=O)Nc2ccc(C)c(C)c2)cc1	i
CCOc1ccc(NC(=O)CN2CCCN(Cc3ccc(Cl)cc3)S2(=O)=O)cc1	+
CC(C)C[C@@H](N)C(=O)NCc1n[nH]c2c1CCC2	i
Nc1nnc(C(NC(=O)c2cccc3ccnn23)c2ccccc2)s1 (stereo not given)	i
Cn1c(=O)n(CCOc2ccccc2)c(=O)c2cnc(-c3cccs3)nc21	+
CCCc1cc(Sc2ccc(NC(=O)c3cccc(F)c3)cc2)n2ncnc2n1	+
COc1ccccc1-n1nc(CC(C)C)nc1C(C)n1ccnc1 (stereo not given)	+
COc1ccccc1-n1nc(C(C)C)nc1CCc1cccnc1	i
COc1ccccc1N1CCN(S(=O)(=O)c2cc(N3C(=O)CCS3(=O)=O)ccc2C)CC1	i
COc1ccc(Cl)c(CN2CCN(c3ncc(F)cn3)CC2)c1F	i
CCn1c(=O)n(Cc2ccccc2Cl)c(=O)c2cnc(-c3ccc(OC)cc3)nc21	i
COc1ccc(Nc2cc(C)nc(Nc3ccc(NC(=O)c4ccc(C)c(C)c4)cc3)n2)cc1	i
COC(=O)CCn1cnc(-c2ccccc2)c1-c1ccc(NC(C)=O)cc1	i
COc1ccc(-c2ncc3c(=O)n(Cc4cccc(C)c4)c(=O)n(C)c3n2)cc1	i
O=C(Nc1nc2c(s1)CCCC2)c1cccc(CN2CC[C@H](O)C2)c1	i
CCCN(Cc1ccc(OC)cc1)C(=O)c1nn(C)c2ccccc12	i
COc1ccc(CCNC(=O)C2CCCN2c2nnc(N3CCCCC3=O)s2)cc1OC (stereo not given)	i
SMILES	FECH inh
COc1cc(NC(=O)CSc2cc(Oc3cc(C)cc(C)c3)ncn2)cc(OC)c1	+
CC(=O)Nc1ccc(S(=O)(=O)NCc2nc3cccnc3n2C)cc1	i
Cc1ccc(Nc2cc(C)nc(N3CCN(S(=O)(=O)c4cc(C)c(C)cc4C)CC3)n2)cc1	i
OCCOCCN1CCCC1c1nc2ccc(F)cc2[nH]1 (stereo not given)	i
NC(=O)c1ccccc1-n1cc(-c2cccc(C(=O)O)c2)cn1	i
CCc1c(C)nn(CCNC(=O)c2cc(C)nc3c(C)cccc23)c1C	i
COc1ccc(CNS(=O)(=O)c2cc(N3C(=O)CCS3(=O)=O)ccc2C)cc1OC	+
Cc1cc2nc(CSc3nnc(-c4cc(C)n(C)n4)o3)cc(=O)n2o1	i
O=S(=O)(c1ccccc1)N1CCC(n2c(C(F)(F)F)nc3cccnc32)CC1	i
Cc1ccc(NS(=O)(=O)c2ccc(N)c(S(N)(=O)=O)c2)cc1	+
COc1ccc(NC(=O)CN2CCN(Cc3ccc(F)cc3Cl)S2(=O)=O)cc1Cl	+
Cc1ccc(NCCCNC(=O)C2CCN(C(C)C)CC2)nc1	i
Cc1cccc(C(=O)Oc2ccc(Nc3cc(C)nc4nc(-c5cccnc5)nn34)cc2)c1	i
COc1ccc(N2C(=O)N(CC(=O)NCCc3ccccc3)c3ccccc3S2(=O)=O)cc1OC	i
CCc1c(C)nc2ncnn2c1Sc1ccc(NC(=O)Nc2cc(Cl)c(OC)cc2OC)cc1	i
CC(=O)c1ccc(NC(=O)CN2CCCN(Cc3cccc(C)c3)S2(=O)=O)cc1	i
O=C(CN1C(=O)C2CCCCN2c2ccc(S(=O)(=O)N3CCCCC3)cc21)NCc1ccccc1 (stereo not given)	i
CCCc1c(C)nc2ncnn2c1Sc1ccc(NC(=O)c2ccco2)cc1	i
CC(=O)c1ccc(N2CCN(S(=O)(=O)c3cc(C(=O)N4CCCC4)cs3)CC2)cc1	+
CC(=O)Nc1ccccc1SCC(=O)N1CCn2cccc2C1C (stereo not given)	+
Cn1ncc2c(NCCNC(=O)c3cccnc3)nc(C(C)(C)C)nc21	i
COc1ccc(-c2cc3n(n2)CCC(=O)N3Cc2ccc(C(=O)NC3CCS(=O)(=O)C3)cc2)cc1 (stereo not given)	i
NS(=O)(=O)c1ccc(NC(=O)c2ccc(=O)n(Cc3ccc(Cl)cc3)c2)cc1	i
Cc1c(Cl)cccc1NC(=O)CN1CCN(Cc2ccc(F)cc2Cl)S1(=O)=O	+
Cc1cccc(NC(=O)N2CCC(n3cc(-c4ccccn4)nn3)CC2)c1C	i
SMILES	FECH inh
Cc1nc2nc(-c3ccccc3)nn2c(Sc2ccccc2NC(=O)COc2ccc(Cl)cc2)c1C	+
Cc1ncc(CO)c2cc(C3=NS(=O)(=O)c4ccccc4N3)c(=O)oc12	+
Cc1cc(NCCc2nncn2C(C)C)nc(-c2ccccc2)n1	i
CCc1ncc(C(=O)N(Cc2ccsc2)CC2CCCO2)cn1 (stereo not given)	i
COC(C)c1ccc(-c2cc(C(=O)O)cc(S(=O)(=O)N3CCOCC3)c2)cc1 (stereo not given)	i
Cc1ccccc1NS(=O)(=O)c1cc(N2C(=O)CCS2(=O)=O)ccc1C	+
CCOc1cccc(CN2CCC(Cc3nnc(SC)n3C)CC2)c1O	i
CCc1ccccc1NCc1nc2nc3c(c(=O)n2[nH]1)CCC3	+
CCOc1ccc(NC(=O)Nc2ccc(Sc3c(CC)c(C)nc4ncnn34)cc2)cc1	i
COc1ccccc1OCC(=O)Nc1cccc(N2CCCS2(=O)=O)c1	i
O=C(NCC1CCCN(C(=O)OCc2ccccc2)C1)Nc1nncs1 (stereo not given)	i
CC(C)c1ccc2c(c1)-c1ccccc1S(=O)(=O)N2CC(=O)NCc1cccnc1	+
COc1cccc(S(=O)(=O)NCc2nc3cccnc3n2C(C)C)c1	i
O=c1c2c(nc3nc(CNc4ccccc4F)[nH]n13)CCC2	i
CCN(C1CCS(=O)(=O)C1)S(=O)(=O)c1cc(N2C(=O)CCS2(=O)=O)ccc1C (stereo not given)	+
COc1ccccc1CCNC(=O)CCn1cnc2onc(-c3cc(F)cc(F)c3)c2c1=O	i
Cc1cnc(CNC(=O)CCNC(=O)c2ccccc2F)cn1	i
Cn1c(CCc2ccccc2NC(=O)C2CCCN(S(=O)(=O)N3CCCC3)C2)nc2ccccc21 (stereo not given)	i
O=C(CCc1ccccc1)Nc1nc2n(n1)C(c1ccccc1Cl)C=C(c1ccccc1)N2 (stereo not given)	i
CC(C)(O)C#Cc1ccc(-c2nccn2Cc2ccc3c(c2)OCO3)s1	i
COc1cccc(NC(=O)c2nc3ccccc3n(C)c2=O)c1	i
O=c1cc(CNc2ccccc2F)nc2nc(NCc3ccccc3)[nH]n12	i
CCc1nnc(CNC(=O)C(c2cccc(C)c2)N(C)C)s1 (stereo not given)	i
Cn1nc(C(=O)NCc2ccccc2)c2c1CCN(C(=O)c1ccccc1Cl)C2	i
CN(Cc1ncc[nH]1)c1nccc(C2CCCC2)n1	i
O=C(Nc1ccccc1)N1CCC(n2cnc3cccnc32)CC1	+
COc1cccc(Cn2c(CNC(=O)c3cc(OC)cc(OC)c3)nc3cccnc32)c1	i
